Test results published in PubChem BioAssay AID504710 (Sanford-Burnham Center for Chemical Genomics, 2011).
Active and inactive are the calls of the source.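 The calls were made as follows: active = inhibition reaching about 16% in any single replicate (limit read from the data); inactive = the rest.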

biological target: Hexokinase HKDC1 (Homo sapiens) (UniProt Q2TB90); assay: compounds lowering human HKDC1 activity – biochemical, single concentration, confirmation (AID 504710); conditions: recombinant HKDC1, G6PDH/diaphorase/resazurin fluorescence; at 20 µM; hits give high values
Sequence (Q2TB90 whole entry, looked up): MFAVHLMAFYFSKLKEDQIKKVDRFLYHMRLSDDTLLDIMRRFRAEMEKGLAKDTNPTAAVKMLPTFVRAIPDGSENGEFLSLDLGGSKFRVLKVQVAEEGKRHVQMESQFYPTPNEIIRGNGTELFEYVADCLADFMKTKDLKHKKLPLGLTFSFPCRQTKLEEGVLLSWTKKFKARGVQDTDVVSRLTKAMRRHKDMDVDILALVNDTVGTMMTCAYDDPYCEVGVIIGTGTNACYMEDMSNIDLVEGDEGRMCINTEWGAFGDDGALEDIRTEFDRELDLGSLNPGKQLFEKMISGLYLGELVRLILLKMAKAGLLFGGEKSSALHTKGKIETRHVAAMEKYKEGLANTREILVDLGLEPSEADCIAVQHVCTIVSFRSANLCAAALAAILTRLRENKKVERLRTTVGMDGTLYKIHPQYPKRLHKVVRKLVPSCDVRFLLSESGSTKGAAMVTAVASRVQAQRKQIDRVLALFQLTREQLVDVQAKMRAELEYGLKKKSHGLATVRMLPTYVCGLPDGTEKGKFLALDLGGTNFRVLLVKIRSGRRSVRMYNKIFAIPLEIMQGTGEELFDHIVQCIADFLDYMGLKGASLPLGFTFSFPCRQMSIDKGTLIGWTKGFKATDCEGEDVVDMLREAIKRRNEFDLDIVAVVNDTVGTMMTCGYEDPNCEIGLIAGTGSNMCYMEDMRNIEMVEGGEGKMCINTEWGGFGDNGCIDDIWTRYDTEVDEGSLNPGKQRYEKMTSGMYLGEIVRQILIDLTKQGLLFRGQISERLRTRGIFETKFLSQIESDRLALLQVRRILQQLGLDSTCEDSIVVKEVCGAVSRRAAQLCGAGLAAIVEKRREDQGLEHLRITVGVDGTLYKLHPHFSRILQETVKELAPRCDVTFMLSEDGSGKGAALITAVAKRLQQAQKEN

Row | Compound | inhibition
1 | Nc1nc(N2CCN(c3ccccn3)CC2)nc2ccccc12 | -44.1% (inactive)
2 | O=c1c2ccccc2nc(/C=C/c2cccnc2)n1CCc1ccccc1 | 38.8% (active)
3 | O=C1C(Cl)=C(NCc2cccnc2)C(=O)c2ccccc21 | -45.1% (inactive)
4 | COC(=O)c1c(NC(C)=O)sc(Cc2ccccc2)c1C | -37.8% (inactive)
5 | Oc1ccc(/C=N/Nc2ncc(Br)cn2)c(O)c1 | 44.6% (active)
6 | CCC(c1ccccc1)C(CC)c1cc(O)c(O)c(O)c1 (configuration not stated) | 35.8% (active)
7 | COP(=O)(OC)c1ccc(NCc2cc(O)ccc2O)cc1 | 53.1% (active)
8 | Cc1cc(Oc2ccc(C(C)(C)C)cc2)nc(N2CCOCC2)n1 | -37% (inactive)
9 | CC(=NNc1nc2ccccc2o1)c1cc2ccccc2cn1 | -77.2% (inactive)
10 | O=C1C(Nc2ccc(O)cc2)=C/C(=N/S(=O)(=O)c2cccs2)c2ccccc21 | 56.9% (active)
11 | CCOc1ccc(/C=C2/SC(=S)N(CCC(=O)Nc3ccc(C(=O)O)cc3)C2=O)cc1 | -41.5% (inactive)
12 | Cc1cc2cc(CCNC(=O)c3ccc(S(=O)(=O)N4CCOCC4)cc3)c(=O)[nH]c2cc1C | 45% (active)
13 | CCOC(=O)C1=C(Cc2ccc(F)cc2)C(=O)c2ccccc2C1=O | 59.2% (active)
14 | O=C(CNC(=O)/C=C/c1ccco1)N=Nc1c(O)[nH]c2ccccc12 | 39% (active)
15 | Cn1c(-c2ccccc2)c(C(=O)CC#N)c2ccccc21 | -42% (inactive)
16 | O=C(CSc1n[nH]c(-c2cccnc2)n1)Nc1ccnc2ccccc12 | 46% (active)
17 | CCN(CC)C(=O)c1ccc(C(=O)c2c(C)cc(C)cc2C)cc1 | -40.1% (inactive)
18 | O=C1C(Cl)=C(NCCc2ccccc2)C(=O)c2ccccc21 | 59.5% (active)
19 | CC(=O)Oc1cccc2c1C(=O)C1CC=CC(OC(C)=O)C1C2=O (configuration not stated) | -65.8% (inactive)

Row | Compound | inhibition
20 | COC(=O)c1ccccc1NC1=C/C(=N\S(=O)(=O)c2ccc(C(=O)O)cc2)c2ccccc2C1=O | 86% (active)
21 | Cc1ccc(NC2c3ncccc3C(=O)N2c2ccccc2C)cc1C (configuration not stated) | 36.2% (active)
22 | Cc1ccc(C)c(-n2nnnc2Sc2nnnn2-c2ccccc2)c1 | 38.7% (active)
23 | O=C(O)c1ccc2ncsc2c1 | 48.1% (active)
24 | CCOC(=O)c1c(NC(=O)CSc2nnnn2-c2ccc(OC)cc2)sc(C)c1C | -42.3% (inactive)
25 | Cn1c2ccccc2c(=O)c2c(=O)n(-c3ccc(F)cc3)c(-c3cccs3)nc21 | 66% (active)
26 | Cc1nc([N+](=O)[O-])c(Br)n1Cc1ccc(Cl)c(Cl)c1 | 53.8% (active)
27 | NC(=NCc1ccc2c(c1)OCO2)NC(=O)c1ccccc1 | 16.7% (active)
28 | COC1=CC(=O)C=C(OC)C1=O | 75.2% (active)
29 | S=C(NN=C(c1ccccc1)c1ccccn1)N(Cc1ccccn1)Cc1ccccn1 | -59.4% (inactive)
30 | C=CCN1C=C2C(=O)C(C)(OC(=O)CCC(=O)OC)C(=O)C(Br)=C2C=C1c1ccc(OC)cc1 (configuration not stated) | 57.5% (active)
31 | Nc1ccc(S(=O)(=O)c2cc(O)c3ccccc3c2O)cc1 | 68.7% (active)
32 | COC1=CC(=O)C(C2CC(=O)c3c(O)cc(O)cc3O2)=CC1=O (configuration not stated) | 39.8% (active)
33 | CC(=O)Nc1ccc(NC2=C/C(=N/S(=O)(=O)c3cccs3)c3ccccc3C2=O)cc1 | 51.9% (active)
34 | CC(C)(C)c1c(Cl)c(O)c(-c2ccccc2)c(=O)n1-c1ccccc1 | 40.9% (active)
35 | O=C1c2ccccc2-c2onc3ccc(Oc4ccccc4)c1c23 | 28.2% (active)
36 | CC(=O)N(C1=C(Cl)C(=O)c2ccccc2C1=O)c1ccc(C(=O)O)cc1 | 64.4% (active)
37 | CCOC(=O)c1ccc(NC(=O)CSc2ccc(-c3ccccn3)nn2)cc1 | 31.3% (active)
